# Measurements reported in the supplement of paper PMC13380429.
# Columns and labels:
# [1] = system: Vero E6 infected with SARS-CoV-2; assay: morphology score (similarity to uninfected cells); higher = more like uninfected cells; settings: 24 h
# [2] = system: Vero E6 infected with SARS-CoV-2; assay: SARS-CoV-2 infection rate relative to infected DMSO; higher = more infection, active = 60 or less; settings: 24 h
Structure (SMILES),morphology score [1],SARS-CoV-2 infection rate [2]
CC(C)(C)NC[C@H](O)COc1cccc2c1CCCC2=O [levobunolol] (10 µM),0.0302,108% (inactive)
Nc1nc(N)nc(NC2CC2)n1 [cyromazine] (10 µM),0.128,86.5% (inactive)
OCCN1CCN(CCCN2c3ccccc3Sc3ccc(Cl)cc32)CC1 [perphenazine] (0.833333 µM),-0.0186,109% (inactive)
O=C(NNC(=O)c1ccc(CNS(=O)(=O)c2ccc(F)c(Cl)c2)cc1)c1ccccc1 (10 µM),-0.0845,114% (inactive)
Cc1ccc(CC2(O)CCN(CCOc3ccc(O)cc3)CC2)cc1 (10 µM),-0.0871,111% (inactive)
COc1ccc(-c2ccc3cc(C(=O)O)ccc3c2)cc1C12CC3CC(CC(C3)C1)C2 [adapalene] (10 µM),-0.091,104% (inactive)
Cn1c(Nc2ccc(C(F)(F)F)cc2)nc2cc(Oc3ccnc(-c4ncc(C(F)(F)F)[nH]4)c3)ccc21 (10 µM),-0.041,100% (inactive)
CC1(C)CCC(C)(C)c2cc(C3(c4ccc5cc(C(=O)O)ccc5c4)SCCS3)ccc21 (10 µM),0.132,98% (inactive)
CCCCOc1cc(C(=O)OCCN(CC)CC)ccc1N [oxybuprocaine] (10 µM),0.0894,114% (inactive)
c1ccc2nc(C3=NCCN3)ccc2c1 (10 µM),0.125,93% (inactive)
O=C(Nc1cnn2ccc(N3CCC[C@@H]3c3cc(F)ccc3F)nc12)N1CC[C@H](O)C1 [larotrectinib] (10 µM),-0.124,122% (inactive)
N[C@H]1C[C@@H]1c1ccccc1 (racemic) [tranylcypromine] (10 µM),0.0679,114% (inactive)
Cc1nc(-c2cn3c(n2)-c2ccc(-c4cnn(C(C)(C)C(N)=O)c4)cc2OCC3)n(C(C)C)n1 [taselisib] (0.833333 µM),-0.0504,98.5% (inactive)
Cc1ccc(S(N)(=O)=O)cc1 [para-toluenesulfonamide] (10 µM),-0.0434,106% (inactive)
Cc1c(O)c(=O)n(-c2ccccc2)n1C [4-hydroxy-phenazone] (10 µM),-0.0731,116% (inactive)
Cc1nc2c(c(=O)[nH]1)CSCC2 (10 µM),0.0297,114% (inactive)

Structure (SMILES),morphology score [1],SARS-CoV-2 infection rate [2]
S=C=Nc1ccc(N=C=S)cc1 [bitoscanate] (10 µM),-0.0255,106% (inactive)
CN1CCc2c(c3ccccc3n2Cc2ccccc2)C1 [mebhydrolin] (10 µM),0.242,104% (inactive)
O=c1[nH]c(=O)n([C@H]2CCCO2)cc1F (racemic) [ftorafur] (10 µM),-0.016,116% (inactive)
COc1ccc(CCN2CCN(CCCc3ccccc3)CC2)cc1OC [cutamesine] (10 µM),-0.0482,106% (inactive)
CCN(CC)CCCC(C)Nc1ccnc2cc(Cl)ccc12 (configuration not stated) [chloroquine] (10 µM),0.554,57.5% (active)
NNCCc1ccccc1 [phenelzine] (10 µM),0.113,102% (inactive)
N[C@@H](Cc1ccc(O)cc1)C(=O)O [plovamer-acetate] (10 µM),0.0812,108% (inactive)
C[C@H](CCC(=O)O)[C@H]1CC[C@H]2[C@@H]3CC[C@@H]4C[C@H](O)CC[C@]4(C)[C@H]3C[C@H](O)[C@]12C [deoxycholic-acid] (10 µM),0.0921,104% (inactive)
C[N+](C)(C)CCCCCCCCCC[N+](C)(C)C [decamethonium] (10 µM),0.0864,108% (inactive)
C=CCN1CCc2cc(O)c(O)cc2[C@H](c2ccccc2)C1 (10 µM),-0.0101,95% (inactive)
Cn1cnc2c(NCc3ccccc3)nc(NCCO)nc21 [olomoucine] (10 µM),0.0162,98.5% (inactive)
CCOc1ccccc1OC(c1ccccc1)C1CNCCO1 (configuration not stated) [reboxetine] (10 µM),-0.0871,113% (inactive)
Cc1cccc(CN2CCN(C(c3ccccc3)c3ccc(Cl)cc3)CC2)c1 (configuration not stated) [meclizine] (10 µM),0.0755,108% (inactive)
O=C(c1ccc(/C=C/c2n[nH]c3ccccc23)cc1)N1CCNCC1 (10 µM),0.964,94.5% (inactive)
Nc1nc(-c2nn(Cc3ccccc3F)c3ncccc23)ncc1C1CC1 (0.833333 µM),-0.057,102% (inactive)
